# Reference: the supplement of paper PMC12669032
# Tested on: Roseburia intestinalis
# Assay: growth AUC relative to DMSO control (median of replicates) (fraction); higher = more growth (less inhibition), active = hit call of the paper
# Settings: 20 µM; 24 h;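 active = AUC reduced over 20% with Padj below 0.05 in at least 2 of 3 replicates; inactive = otherwise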
# Method in brief: (§1)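 For each compound at 20 µM (1% DMSO), gut bacterial monocultures seeded at OD600 0.05 grew anaerobically in mGAM at 37 °C in round-bottom 96-well plates. Hourly OD600 readings over 24 h gave growth curves whose minimum OD was set to 0. Area under these curves was normalised to the plate median of solvent-only wells, or to row and column medians on the industrial chemical plate. Values are medians of three biological replicates grown on separate days.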
row,SMILES,growth AUC
1,CCCCCCCC/C=C\CCCCCCCC(N)=O,0.933 (inactive)
2,CC(C)(NC(=O)NCc1ccccc1Cl)c1ccccc1,1.09 (inactive)
3,CC(C)(C)Nc1nc(N)nc(Cl)n1,1.01 (inactive)
4,CCNc1nc(N)[nH]c(=O)n1,1.06 (inactive)
5,COc1ccc(NC(=O)N(C)C)cc1Cl,0.925 (inactive)
6,Oc1c(Cl)cc(Cl)c(Cl)c1Cc1c(O)c(Cl)cc(Cl)c1Cl,0.0498 (active)
7,CCc1ccc(C(c2ccc(CC)cc2)C(Cl)Cl)cc1,1 (inactive)
8,CCc1cccc(CC)c1N(COC)C(=O)CS(=O)(=O)[O-].[Na+],1.03 (inactive)
9,CC(C)CCCCCCc1ccc(O)cc1,0.958 (inactive)
10,CCCCOCCOCCOCc1cc2c(cc1CCC)OCO2,1 (inactive)
11,COc1ccccc1C(=O)NS(=O)(=O)c1ccc(C(=O)NC2CC2)cc1,0.978 (inactive)
12,Cc1nn(C)c(F)c1C(=O)Nc1ccccc1C(C)CC(C)C (stereo unspecified),0.963 (inactive)
13,O=S(=O)(Cc1ccc(Cl)cc1)c1ccc(Cl)cc1,1.05 (inactive)
14,COC(=O)CCCOc1ccc(Cl)cc1Cl,0.887 (inactive)
15,COc1cc(OC)c(Cl)cc1N,1.06 (inactive)
16,CCOCCc1ccc(OCCNc2ncnc(CC)c2Cl)c(C)c1C,0.923 (inactive)
17,CC(C)(C)C(O)/C(=C\c1ccc(Cl)cc1)n1cncn1 (stereo unspecified),0.973 (inactive)
18,C=CCc1ccc(OC)c(OC)c1,1.03 (inactive)
19,CCCC(C)(C)C(=O)Nc1ccc(Cl)cc1,0.945 (inactive)

row,SMILES,growth AUC
1,COCCN(C(=O)CO)c1c(C)cccc1C(=O)O,1.01 (inactive)
2,CSc1nc(NC2CC2)nc(NC(C)(C)C)n1,0.981 (inactive)
3,O=C(Oc1ccccc1)n1c(C(F)(F)F)nc2cc(Cl)c(Cl)cc21,0.797 (active)
4,FC(F)(F)c1cccc(C(c2ccccc2)(c2ccccc2)n2cncn2)c1,0.911 (inactive)
5,CCOC(=O)Nc1cccc(OC(=O)Nc2cccc(C)c2)c1,0.912 (inactive)
6,Cc1[nH]n(C)c(=O)c1C(=O)c1ccc(C(F)(F)F)cc1S(C)(=O)=O,1.01 (inactive)
7,CCCNCCOc1c(Cl)cc(Cl)cc1Cl,0.946 (inactive)
8,CCOCCOC(=O)C(C)Oc1ccc(Oc2ncc(C(F)(F)F)cc2Cl)cc1 (stereo unspecified),0.953 (inactive)
9,Cc1cc(C)cc(OCC(C)Nc2nc(N)nc(C(C)(C)F)n2)c1 (stereo unspecified),0.971 (inactive)
10,Nc1ccc(S(=O)(=O)Nc2nccs2)cc1,0.993 (inactive)
11,O=C1NCC[n+]2ccccc21.[Br-],0.992 (inactive)
12,CC1=C(c2ccccc2)C(=O)N(C(C)(C)c2cc(Cl)cc(Cl)c2)CO1,1.03 (inactive)
13,CCCCOCCOC(=O)COc1ccc(Cl)cc1Cl,0.941 (inactive)
14,CC(C)c1ccccc1,0.991 (inactive)
15,CCOc1nc(F)cc2nc(S(=O)(=O)Nc3c(Cl)cccc3C(=O)OC)nn12,1.04 (inactive)
16,CCCOC(=O)NCCCN(C)C,1.02 (inactive)
17,CCS(=O)(=O)c1nnc(N(C)C(=O)NC)s1,1 (inactive)
18,Cl.NCCO/C=C/[C@H](N)C(=O)O,0.975 (inactive)
19,CC(C)CCCCCOC(=O)C(C)Oc1ccc(Cl)cc1Cl (stereo unspecified),1.03 (inactive)

# Tested on: Streptococcus salivarius
# Assay: as above
# Settings: 20 µM; 24 h
# Method in brief: as §1
row,SMILES,growth AUC
1,CCCCCCCC/C=C\CCCCCCCC(N)=O,0.952 (inactive)
2,CC(C)(NC(=O)NCc1ccccc1Cl)c1ccccc1,1 (inactive)
3,CC(C)(C)Nc1nc(N)nc(Cl)n1,0.975 (inactive)
4,CCNc1nc(N)[nH]c(=O)n1,0.978 (inactive)
5,COc1ccc(NC(=O)N(C)C)cc1Cl,0.927 (inactive)
6,Oc1c(Cl)cc(Cl)c(Cl)c1Cc1c(O)c(Cl)cc(Cl)c1Cl,0.0329 (active)
7,CCc1ccc(C(c2ccc(CC)cc2)C(Cl)Cl)cc1,0.963 (inactive)
8,CCc1cccc(CC)c1N(COC)C(=O)CS(=O)(=O)[O-].[Na+],0.964 (inactive)
9,CC(C)CCCCCCc1ccc(O)cc1,0.965 (inactive)
10,CCCCOCCOCCOCc1cc2c(cc1CCC)OCO2,1.03 (inactive)
11,COc1ccccc1C(=O)NS(=O)(=O)c1ccc(C(=O)NC2CC2)cc1,1.01 (inactive)
12,Cc1nn(C)c(F)c1C(=O)Nc1ccccc1C(C)CC(C)C (stereo unspecified),1.02 (inactive)
13,O=S(=O)(Cc1ccc(Cl)cc1)c1ccc(Cl)cc1,1.06 (inactive)
14,COC(=O)CCCOc1ccc(Cl)cc1Cl,0.931 (inactive)
15,COc1cc(OC)c(Cl)cc1N,1.06 (inactive)
16,CCOCCc1ccc(OCCNc2ncnc(CC)c2Cl)c(C)c1C,1 (inactive)
17,CC(C)(C)C(O)/C(=C\c1ccc(Cl)cc1)n1cncn1 (stereo unspecified),0.955 (inactive)
18,C=CCc1ccc(OC)c(OC)c1,1.02 (inactive)
19,CCCC(C)(C)C(=O)Nc1ccc(Cl)cc1,0.963 (inactive)

row,SMILES,growth AUC
1,COCCN(C(=O)CO)c1c(C)cccc1C(=O)O,0.965 (inactive)
2,CSc1nc(NC2CC2)nc(NC(C)(C)C)n1,1 (inactive)
3,O=C(Oc1ccccc1)n1c(C(F)(F)F)nc2cc(Cl)c(Cl)cc21,0.342 (active)
4,FC(F)(F)c1cccc(C(c2ccccc2)(c2ccccc2)n2cncn2)c1,0.94 (inactive)
5,CCOC(=O)Nc1cccc(OC(=O)Nc2cccc(C)c2)c1,0.971 (inactive)
6,Cc1[nH]n(C)c(=O)c1C(=O)c1ccc(C(F)(F)F)cc1S(C)(=O)=O,1.03 (inactive)
7,CCCNCCOc1c(Cl)cc(Cl)cc1Cl,0.964 (inactive)
8,CCOCCOC(=O)C(C)Oc1ccc(Oc2ncc(C(F)(F)F)cc2Cl)cc1 (stereo unspecified),0.959 (inactive)
9,Cc1cc(C)cc(OCC(C)Nc2nc(N)nc(C(C)(C)F)n2)c1 (stereo unspecified),0.967 (inactive)
10,Nc1ccc(S(=O)(=O)Nc2nccs2)cc1,1.02 (inactive)
11,O=C1NCC[n+]2ccccc21.[Br-],0.987 (inactive)
12,CC1=C(c2ccccc2)C(=O)N(C(C)(C)c2cc(Cl)cc(Cl)c2)CO1,0.979 (inactive)
13,CCCCOCCOC(=O)COc1ccc(Cl)cc1Cl,0.948 (inactive)
14,CC(C)c1ccccc1,0.968 (inactive)
15,CCOc1nc(F)cc2nc(S(=O)(=O)Nc3c(Cl)cccc3C(=O)OC)nn12,1.01 (inactive)
16,CCCOC(=O)NCCCN(C)C,0.967 (inactive)
17,CCS(=O)(=O)c1nnc(N(C)C(=O)NC)s1,0.99 (inactive)
18,Cl.NCCO/C=C/[C@H](N)C(=O)O,1.05 (inactive)
19,CC(C)CCCCCOC(=O)C(C)Oc1ccc(Cl)cc1Cl (stereo unspecified),0.982 (inactive)
